This note sets out measurements from PubChem BioAssay (NCI).

What all share (test): NCI-60 one-dose screen, 48 h (100 = growth as untreated, 0 = no growth, -100 = all killed)
What all share (details): 10 µM unless noted

For assay [1], the system named is T-47D breast.
The test system of assay [2] is BT-549 breast.
Assay [3] has as its system MDA-MB-435 melanoma.
Assay [4] has as its system SW-620 colon.
The subject of assay [5] is MCF7 breast.
The subject of assay [6] is HCT-116 colon.
Assay [7] deals with HCC-2998 colon.
In assay [8] the test system is KM12 colon.

The structures appear in SMILES notation. The panel holds about 83,000 compounds, 20% with a hit somewhere; the sample as a whole holds those more often.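 Compound tested at a single concentration for 48 hours in 96-well plates; a percent growth value below 10 was scored as active.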 A number with no mark means an inactive call. Calls of active or inactive are those of the source.

Consider `CNc1nc(NC2CCCC2)nc(Sc2ccc(OC)cc2)n1`, for which the growth was 27.3% [100 µM] in assay [1]; 7.66% [100 µM] (active) in assay [2]; 0.45% [100 µM] (active) in assay [3]; 21% [100 µM] in assay [4]; 30.9% [100 µM] in assay [5]; 0.657% [100 µM] (active) in assay [6]. Besides, the growth was 38% [100 µM] in assay [7] and 1.94% [100 µM] (active) in assay [8].

As for `COCCCNS(=O)(=O)c1ncnc2nc[nH]c12`, the growth in assay [1] is 105%; in assay [2], 123%; in assay [3] it was 107%; in assay [4] it was 101%; in assay [5], 112%; in assay [6], 93.5%. Moreover, the growth in assay [7] was 102%; in assay [8] it was 95.7%.

`OCc1n(Cc2ccc3ccccc3c2)cc[n+]1Cc1ccc2ccccc2c1`: the growth in assay [1] is 31.3%; in assay [2] it was 31.2%; in assay [3], 5.53% (active); in assay [4] it was 67.7%; in assay [5], 61.8%; in assay [6], 35.6%. The growth in assay [7] is 39.8%; in assay [8], 39.3%.

As to `Nc1ncnc2c1CN(Cc1ccccc1)CC2`, the growth in assay [1] was 105%; in assay [2], 108%; in assay [3] it was 107%; in assay [4], 107%; in assay [5], 93.6%; in assay [6], 102%. Moreover, the growth is 98.5% in assay [7] and 108% in assay [8].

On to `O=C(N/N=C/c1ccc(Cl)cc1Cl)c1ccccc1Nc1cccc(C(F)(F)F)c1`, for which the growth in assay [1] was 83.4%; in assay [2], -57.4% (active); in assay [3] it was 70.7%; in assay [4], 84.4%; in assay [5], 280%; in assay [6], 60.7%. In addition, the growth in assay [7] was 88.2%; in assay [8] it was 79%.

For the molecule `Cn1c(N2N=C(c3ccc(Cl)cc3)CC2c2ccccc2)nc(-c2ccccc2)c(C#N)c1=O` (configuration not stated), the growth in assay [1] was 64.4%; in assay [2], 88.1%; in assay [3] it was 83.6%; in assay [4] it was 77.1%; in assay [5], 62.1%; in assay [6] it was 51%. In addition, the growth in assay [7] was 82.3%; in assay [8], 78.3%.

For `O=C1CSC(c2ccccc2Cl)N1c1nnc(Cn2nnc3ccccc32)o1` (configuration not stated), the growth in assay [1] is 50.5%; in assay [2], 98.9%; in assay [3] it was 93.4%; in assay [4], 93.2%; in assay [5], 86.8%; in assay [6], 60.1%. For the same molecule, the figures for the growth in assay [7] and in assay [8] were 86.4% and 77.1%, respectively.

`COc1cc(/C=C/C(=O)CC(=O)/C=C/c2ccc(OC(=O)CCNC34CC5CC(CC(C5)C3)C4)c(OC)c2)ccc1OC(=O)CCNC12CC3CC(CC(C3)C1)C2`: the growth in assay [1] is 50.8%; in assay [2] it was -10.7% (active); in assay [3], -31.2% (active); in assay [4], 8.69% (active); in assay [5], 17.8%; in assay [6] it was -0.854% (active). In addition, the growth in assay [7] was 34.1%; in assay [8], 5.79% (active).

Consider `O=C(N/N=C/c1cccc(O)c1O)c1ccccc1`, for which the growth in assay [1] was 15.5%; in assay [2], 31.3%; in assay [3], 28.8%; in assay [4], 33.5%; in assay [5], 3.07% (active); in assay [6], 9.39% (active). Moreover, the growth in assay [7] is 8.51% (active); in assay [8], 25.9%.

As to `O=c1ccn(C2CC=C(CO)O2)c(=O)[nH]1` (configuration not stated), the growth in assay [1] was 96.5%; in assay [2] it was 106%; in assay [3] it was 106%; in assay [4], 103%; in assay [5] it was 92%; in assay [6], 96%. The results for the growth in assay [7] and in assay [8] were 123% and 103%, respectively.

`CCc1ccc(-c2nc(SCC(=O)NC3CCCCC3)n[nH]2)cc1`: the growth is 81.7% in assay [1]; 84.6% in assay [2]; 59.2% in assay [3]; 80.5% in assay [4]; 88.8% in assay [5]; 74.2% in assay [6]. Further, the growth in assay [7] was 76.3%; in assay [8], 82.2%.

As for `COc1ccc(CNC(=O)c2c(C)n([O-])c3cc(F)c(F)cc3[n+]2=O)cc1`, the growth in assay [1] was 67.8%; in assay [2] it was 80.3%; in assay [3], 106%; in assay [4], 71.1%; in assay [5], 55.9%; in assay [6], 97.8%. Besides, the growth was -73.5% (active) in assay [7] and 96.1% in assay [8].

As to `COc1cc(C2CC(C3C(=O)N(C)C(=O)N(C)C3=O)=NN2C=O)cc(OC)c1OC` (configuration not stated), the growth in assay [1] was 83.8%; in assay [2], 106%; in assay [3], 101%; in assay [4], 97.7%; in assay [5] it was 97.6%; in assay [6] it was 102%. In addition, the values for the growth in assay [7] and in assay [8] were 100% and 102%, respectively.

`CN(C)CCC(=O)Nc1ccc(-n2cc(-c3cccc(NC(=S)Nc4cccc(-c5cn(-c6ccc(NC(=O)CCN(C)C)cc6)nn5)c4)c3)nn2)cc1`: the growth in assay [1] is 69.1%; in assay [2], 81.6%; in assay [3], 110%; in assay [4], 17.4%; in assay [5] it was 5.07% (active); in assay [6], 26.7%. Also, the growth was 101% in assay [7] and 56.3% in assay [8].
